A number with no mark means an inactive call. Inconclusive results are not listed. Activity calls are given as the source filed them. Unless noted, the call rests on the fitted dose curve; in most records, active means well fitted curve in the direction sought with a large enough effect in the repeat runs; inconclusive means weak or mixed curves; inactive means no such curve, though single readings can be large; an effect the other way counts as inactive or inconclusive.

Potency, outcome and max activation data for four compounds are collected here from PubChem BioAssay (Tox21).

The target in test [1] is Thyrotropin receptor (Homo sapiens) (UniProt P16473). Description: qHTS assay to identify small molecule antagonists of the thyroid stimulating hormone receptor (TSHR) signaling pathway (AID 1259385; calls by dose curve; further: nearly all actives have a fitted effect of over 20% in size). In short, it runs like this: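 Antagonist mode: compound-treated TSHR-expressing HEK293 cells were stimulated with 1.5 ng/mL TSH (final) in presence of Ro20-1724 for 30 min at RT. HTRF cAMP detection after 1 h; each compound tested at 15 concentrations, triplicate.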
Thyrotropin receptor (Homo sapiens), sequence (P16473 whole entry, looked up): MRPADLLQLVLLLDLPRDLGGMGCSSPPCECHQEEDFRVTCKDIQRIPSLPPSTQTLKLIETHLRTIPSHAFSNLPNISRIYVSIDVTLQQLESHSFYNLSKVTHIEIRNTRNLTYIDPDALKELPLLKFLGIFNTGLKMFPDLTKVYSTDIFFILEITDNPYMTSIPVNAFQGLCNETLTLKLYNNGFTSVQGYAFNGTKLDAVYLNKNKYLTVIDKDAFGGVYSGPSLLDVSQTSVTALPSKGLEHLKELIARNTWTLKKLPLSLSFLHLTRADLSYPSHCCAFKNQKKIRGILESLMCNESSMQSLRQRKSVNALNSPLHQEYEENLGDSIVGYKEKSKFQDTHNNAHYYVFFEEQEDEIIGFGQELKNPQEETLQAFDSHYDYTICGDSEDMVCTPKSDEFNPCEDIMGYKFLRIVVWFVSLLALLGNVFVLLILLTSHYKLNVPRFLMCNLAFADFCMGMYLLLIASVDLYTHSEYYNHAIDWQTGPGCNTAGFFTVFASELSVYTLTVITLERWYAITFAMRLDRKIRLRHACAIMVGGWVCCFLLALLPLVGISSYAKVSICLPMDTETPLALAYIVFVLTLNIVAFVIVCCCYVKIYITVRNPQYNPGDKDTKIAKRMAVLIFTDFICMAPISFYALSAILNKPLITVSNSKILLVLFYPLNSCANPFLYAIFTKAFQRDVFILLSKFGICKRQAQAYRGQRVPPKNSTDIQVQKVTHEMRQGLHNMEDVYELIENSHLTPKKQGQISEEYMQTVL
For orientation: Quantitative high-throughput screening tests each substance at several concentrations.

A short description of test [2]: qHTS assay to identify small molecule agonists of the estrogen receptor alpha (ER-alpha) signaling pathway in the presence of an antagonist - cell viability counter screen (AID 1259386).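 Further: series mostly up to about 92 µM; cells exposed to compounds for 22 h at 37 °C before the viability read; nearly all actives have a fitted effect of over 30% in size.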 In short, it runs like this:
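The test measures whether compounds kill ER-alpha reporter cells (VM7Luc4E2) under antagonist co-treatment (ICI-182,780, 10.0nM). Fluorescence from CellTiter-Fluor is read after a 22hr exposure.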

For test [3], the target named is Progesterone receptor (Homo sapiens) (UniProt P06401). The test can be described thus: qHTS assay to identify small molecule agonists of the progesterone receptor (PR) signaling pathway (AID 1346784; calls by dose curve; further: nearly all actives have a fitted effect of over 30% in size). In short, it runs like this: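 HEK 293T PR-UAS-bla reporter cells, 2% charcoal-stripped FBS; 6 hr settle at 37C/5% CO2, compound (DMSO) 16 hr, LiveBLAzer B/G FRET substrate 2 hr RT, fluorescence intensity read.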
Progesterone receptor (Homo sapiens), sequence (P06401 whole entry, looked up): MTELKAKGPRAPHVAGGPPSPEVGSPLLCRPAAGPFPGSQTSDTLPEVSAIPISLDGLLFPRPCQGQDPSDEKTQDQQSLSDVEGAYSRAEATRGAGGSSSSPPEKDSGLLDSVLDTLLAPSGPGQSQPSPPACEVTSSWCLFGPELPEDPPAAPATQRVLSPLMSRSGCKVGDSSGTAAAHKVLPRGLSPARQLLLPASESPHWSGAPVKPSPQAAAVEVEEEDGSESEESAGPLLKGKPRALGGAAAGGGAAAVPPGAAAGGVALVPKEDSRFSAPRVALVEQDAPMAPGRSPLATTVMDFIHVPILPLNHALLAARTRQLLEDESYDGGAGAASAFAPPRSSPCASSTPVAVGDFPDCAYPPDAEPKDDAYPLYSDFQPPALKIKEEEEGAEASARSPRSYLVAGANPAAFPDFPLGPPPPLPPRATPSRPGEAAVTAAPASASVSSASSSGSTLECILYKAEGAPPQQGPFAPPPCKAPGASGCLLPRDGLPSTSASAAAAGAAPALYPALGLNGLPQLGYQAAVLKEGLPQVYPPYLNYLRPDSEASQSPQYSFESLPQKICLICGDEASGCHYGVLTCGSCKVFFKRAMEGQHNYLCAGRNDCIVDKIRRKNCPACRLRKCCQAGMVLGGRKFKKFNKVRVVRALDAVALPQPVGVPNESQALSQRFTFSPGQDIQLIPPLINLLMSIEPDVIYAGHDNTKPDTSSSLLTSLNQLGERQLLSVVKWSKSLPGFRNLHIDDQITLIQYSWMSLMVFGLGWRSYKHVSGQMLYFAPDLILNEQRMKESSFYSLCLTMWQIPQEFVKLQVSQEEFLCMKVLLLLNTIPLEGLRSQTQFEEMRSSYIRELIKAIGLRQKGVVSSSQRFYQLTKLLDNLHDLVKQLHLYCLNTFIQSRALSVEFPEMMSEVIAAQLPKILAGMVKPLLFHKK

Test [4] shares this target. The test can be described thus: qHTS assay to identify small molecule antagonists of the progesterone receptor (PR) signaling pathway (AID 1346795; active means well fitted inhibition curve with a large enough effect in the signal ratio in the repeat runs, not every such curve was filed as active; the % refers to the signal ratio). In short, it runs like this:
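Beta-lactamase reporter, HEK293T PR-UAS-bla line; 2% charcoal-stripped FBS; 6 hr pre-incubation, 37C/5% CO2. Compound + R5020 1 nM final, 16 hr. LiveBLAzer B/G FRET substrate, 2 hr RT; fluorescence intensity read.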

Test [5] can be described thus: qHTS assay to identify small molecule antagonists of the progesterone receptor (PR) signaling pathway - cell viability counter screen (AID 1346798). Further: series mostly up to about 92 µM; nearly all actives have a fitted effect of over 50% in size. In short, it runs like this: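 Luminescence readout (CellTiter-Glo, 30 min, RT) of viability in PR-UAS-bla HEK293T cells exposed to compound and R5020 agonist for 16 hr at 37C, 5% CO2; run in the same wells as the beta-lactamase reporter read.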

The nature of test [6]: qHTS assay to identify small molecule agonists of the progesterone receptor (PR) signaling pathway - cell viability counter screen (AID 1346799; calls by dose curve; further: nearly all actives have a fitted effect of over 45% in size). In short, it runs like this: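 HEK293T PR-UAS-bla, 3,000 cells/well, 2% charcoal-stripped FBS; 6 h settle, compound 16 h at 37C/5% CO2; LiveBLAzer 2 h RT, then CellTiter-Glo 30 min RT, luminescence read.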
The nature of test [7]: qHTS assay to identify small molecule antagonists of the TGF-beta/Smad signaling pathway - cell viability counter screen (AID 1346824). Further: nearly all actives have a fitted effect of over 50% in size. In short, it runs like this: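 Cytotoxicity counter-screen run in the same wells as the beta-lactamase Smad reporter read: CellTiter-Glo luminescence after 30 min at room temperature. HEK 293T SBE-bla cells had 5 hr compound exposure at 37 C with TGF-beta1 (0.25 ng/mL stock).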

Test [8] in a line: qHTS assay to identify small molecule agonists of the TGF-beta/Smad signaling pathway - cell viability counter screen (AID 1346829). Further: top concentration of the series differs between compounds; nearly all actives have a fitted effect of over 45% in size. In short, it runs like this: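 Compound-treated SBE-bla HEK 293T cells (5 hr, 37 C) were assessed for viability with CellTiter-Glo in parallel with the reporter read.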
Test [9] can be described thus: qHTS assay to identify small molecule agonists of the TGF-beta/Smad signaling pathway (AID 1346859; active means well fitted activation curve with a large enough effect in the signal ratio in the repeat runs, not every such curve was filed as active; the % refers to the signal ratio; further: series mostly up to about 77 µM). In short, it runs like this: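 Read-out: fluorescence at 460 and 530 nm (405 nm excitation) after a 2 hr room-temperature incubation with beta-lactamase FRET substrate. SBE-bla HEK 293T cells had been treated with test compounds for 5 hr at 37 C.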
The target of test [10] is Thyrotropin-releasing hormone receptor (Homo sapiens) (UniProt P34981). Description: qHTS assay to identify small molecule antagonists of the thyrotropin-releasing hormone receptor (TRHR) signaling pathway (AID 1346877; active means well fitted inhibition curve with a large enough effect in the repeat runs, not every such curve was filed as active; further: series mostly up to about 51 µM). In short, it runs like this:
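Overnight-plated (18 h, 37 °C) HEK293 cells expressing TRHR were dye-loaded 2 h, treated with compound, then stimulated with TRH at 1 nM final. Fluorescence intensity was captured every second for 3 min.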

Test [11] has the same target. Description: qHTS assay to identify small molecule agonists of the thyrotropin-releasing hormone receptor (TRHR) signaling pathway (AID 1346891; calls by dose curve;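 further: HEK293 cells expressing TRHR with calcium dye readout; series mostly up to about 58 µM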). In short, it runs like this:
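HEK293/TRHR cells, 1500 per well, 18 h 37 °C; Ca dye 2 h 37 °C; pin-tool compound addition (agonist mode); kinetic fluorescence 3 min, 1 s reads; 15 concentrations, triplicate.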

The nature of test [12]: Human pregnane X receptor (PXR) small molecule agonists, qHTS cell viability counter screen (AID 1346977). Further: nearly all actives have a fitted effect of over 50% in size. In short, it runs like this: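 Fluorescence read-out (CellTiter-Fluor) of viability in PXR-Luc HepG2 cells, multiplexed with the luciferase agonist read. Compounds in DMSO added after 5hr plating; 24hr total exposure at 37C, 5% CO2.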
Test [13] can be described thus: Caspase-3/7 induction in HepG2 cells by small molecules, qHTS assay (AID 1346978). Further: nearly all actives have a fitted effect of over 15% in size. In short, it runs like this:
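Caspase-3/7 induction was measured by Caspase-Glo 3/7 luminescence (30 min, room temperature) after a 17 hr compound exposure of wild-type HepG2 cells seeded at 2,000 per well and pre-incubated 5 hr.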

The nature of test [14]: Caspase-3/7 induction in CHO-K1 cells by small molecules, qHTS cell viability counter screen (AID 1346979). Further: nearly all actives have a fitted effect of over 35% in size. In short, it runs like this:
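CHO-K1 wt, 1,500 cells/well; 5hr pre-incubation 37C/5% CO2; compound pin transfer (DMSO); 16hr exposure; CellTiter-Fluor added, 1hr, fluorescence read.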

Test [15] is described as follows: Caspase-3/7 induction in CHO-K1 cells by small molecules, qHTS assay (AID 1346980). Further: nearly all actives have a fitted effect of over 15% in size. In short, it runs like this: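 Luminescent Caspase-Glo 3/7 read (30min, room temperature) quantified apoptosis induction. Cells were wild-type CHO-K1, treated with compound for 17hr at 37 C and 5% CO2.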
A short description of test [16]: Caspase-3/7 induction in HepG2 cells by small molecules, qHTS cell viability counter screen (AID 1346981). Further: series mostly up to about 92 µM; nearly all actives have a fitted effect of over 30% in size. In short, it runs like this:
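Treatment of HepG2 cells with DMSO-delivered compounds ran 16 hr at 37 C following a 5-hr pre-incubation of 2,000 cells/well. CellTiter-Fluor fluorescence, read after 1 hr, served as the viability measure in a qHTS format.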

The target in test [17] is Nuclear receptor subfamily 1 group I member 2 (Homo sapiens) (UniProt O75469). The test can be described thus: Human pregnane X receptor (PXR) small molecule agonists, qHTS assay (AID 1346982). Further: nearly all actives have a fitted effect of over 35% in size. Further: potency means the concentration at half of the fitted maximal effect. In short, it runs like this: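 Stable HepG2 line reporting PXR-mediated CYP3A4 expression via luciferase. Treatment: 24 hr with compounds in DMSO at 37 C. Detection: ONE-Glo luminescence.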
Nuclear receptor subfamily 1 group I member 2 (Homo sapiens), sequence (O75469 whole entry, looked up): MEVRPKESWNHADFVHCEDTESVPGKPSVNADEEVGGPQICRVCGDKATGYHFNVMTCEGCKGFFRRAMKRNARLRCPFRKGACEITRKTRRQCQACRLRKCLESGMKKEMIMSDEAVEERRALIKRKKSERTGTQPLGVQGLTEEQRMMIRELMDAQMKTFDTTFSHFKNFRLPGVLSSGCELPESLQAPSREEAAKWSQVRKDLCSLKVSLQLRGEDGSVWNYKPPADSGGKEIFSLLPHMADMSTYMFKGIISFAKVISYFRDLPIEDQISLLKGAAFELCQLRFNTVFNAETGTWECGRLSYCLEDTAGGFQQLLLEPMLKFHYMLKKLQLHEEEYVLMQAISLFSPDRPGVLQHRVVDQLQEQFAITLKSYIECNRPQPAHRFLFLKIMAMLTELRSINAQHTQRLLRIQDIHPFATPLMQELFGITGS

The target in test [18] is Nuclear receptor subfamily 1 group I member 2 (Rattus norvegicus) (UniProt Q9R1A7). Description: Rat pregnane X receptor (rPXR) activation by small molecules, qHTS assay (AID 1346983). Further: nearly all actives have a fitted effect of over 20% in size. The following applies: rPXR luciferase reporter cells, One-Glo luminescence, 24 h; max activation: stronger effect = higher value. In short, it runs like this: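 Luminescent readout (One-Glo luciferase, 30 min room temperature) followed 24 hr compound treatment at 37 C of rPXR cells plated 2,000 per well and preincubated 5hr; qHTS format with compounds delivered in DMSO.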
Nuclear receptor subfamily 1 group I member 2 (Rattus norvegicus), sequence (Q9R1A7 whole entry, looked up): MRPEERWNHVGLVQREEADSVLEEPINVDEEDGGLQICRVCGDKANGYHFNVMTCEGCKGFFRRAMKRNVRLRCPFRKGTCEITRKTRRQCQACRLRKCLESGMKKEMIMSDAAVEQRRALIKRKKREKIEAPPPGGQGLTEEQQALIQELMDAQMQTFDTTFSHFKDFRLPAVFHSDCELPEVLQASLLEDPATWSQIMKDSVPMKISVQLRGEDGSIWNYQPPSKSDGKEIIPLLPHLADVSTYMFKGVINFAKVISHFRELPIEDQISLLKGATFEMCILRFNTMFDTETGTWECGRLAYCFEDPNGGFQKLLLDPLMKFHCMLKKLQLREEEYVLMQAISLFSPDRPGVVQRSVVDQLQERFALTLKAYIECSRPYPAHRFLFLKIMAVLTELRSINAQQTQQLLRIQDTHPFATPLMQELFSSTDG

The target in test [19] is Nuclear receptor subfamily 1 group I member 2 (Homo sapiens) (UniProt O75469). The test can be described thus: CYP3A4 induction through human pregnane X receptor (PXR) by small molecules, qHTS assay (AID 1346984). Further: nearly all actives have a fitted effect of over 40% in size. In short, it runs like this:
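After 24 h at 37C with compound, DPX-2 cells (HepG2, co-transfected PXR response element and CYP3A4 promoter-luciferase) got 3uM final P450-Glo Luciferin-IPA for 3 h; One-Glo luminescence followed.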

For test [20] the target is unchanged. Description: Human pregnane X receptor (PXR) activation by small molecules, qHTS assay (AID 1346985). Further: nearly all actives have a fitted effect of over 40% in size. In short, it runs like this:
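DPX-2 cells (HepG2 co-transfected with a PXR response element and a CYP3A4-promoter luciferase construct) were seeded at 2,000 per well, rested 5 hr at 37C, then exposed to DMSO-dissolved compounds for 24 hr. Activation was read as luciferase luminescence.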
On the % scale 0 is the no-effect control and ±100 the full control effect.

Thyrotropin-releasing hormone receptor (Homo sapiens), sequence (P34981 whole entry, looked up): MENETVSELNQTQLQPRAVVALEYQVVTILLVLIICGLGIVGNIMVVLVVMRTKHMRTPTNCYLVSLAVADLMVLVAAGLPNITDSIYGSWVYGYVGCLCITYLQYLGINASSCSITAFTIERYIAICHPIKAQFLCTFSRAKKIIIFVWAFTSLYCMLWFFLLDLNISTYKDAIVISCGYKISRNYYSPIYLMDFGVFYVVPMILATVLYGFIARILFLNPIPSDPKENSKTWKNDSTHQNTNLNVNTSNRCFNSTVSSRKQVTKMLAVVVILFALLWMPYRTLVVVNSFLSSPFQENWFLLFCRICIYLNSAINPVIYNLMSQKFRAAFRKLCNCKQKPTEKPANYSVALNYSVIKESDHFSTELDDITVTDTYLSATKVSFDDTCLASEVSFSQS

Turning to `O=C(O)c1ccc(O)cc1O`, the Potency entry in test [1], in [2], in test [3], in test [4], in test [5] and in test [6] was “inactive” in each case. Further, the Potency result in test [8], in [9], in test [12], in test [13], in test [14] and in test [16] was “inactive” throughout. In addition, the Potency entry in [17] was “inactive”. In addition, the result in [7], in [10], in test [11] and in test [15] was inactive.
Consider `C/C(C=O)=C\c1ccccc1`, for which the Potency entry in test [1], in test [2], in test [3], in test [4], in test [5] and in test [6] was “inactive” each time. The Potency entry in test [8], in test [9], in [12], in test [13] and in test [16] was “inactive” throughout. Also, the compound was called inactive in test [7], in test [10], in test [11] and in test [15]. Moreover, the Potency in [17] is 30 µM (active).
Turning to `CCN(CC)CCOC(=O)C(c1ccccc1)c1ccccc1`, the Potency entry in test [1], in test [2], in [3], in [4], in [5] and in [6] was “inactive” throughout. Moreover, the Potency entry in test [8], in test [9], in [13], in [14], in test [16] and in test [17] was “inactive” each time. The Potency result in test [19] and in test [20] was “inactive” in each case. The call in test [7], in [10], in test [11] and in test [15] was inactive. The max activation in test [18] was 0.131%.
Consider `CCCCCCCCCCCCCCCCCC(=O)OCC(CC)CCCC` (configuration not stated), for which the Potency result in [1], in test [2], in [3], in [4], in test [5] and in test [6] was “inactive” throughout. In addition, the Potency result in test [8], in test [9], in [12], in [13], in [14] and in [16] was “inactive” in each case. Moreover, the Potency result in test [17] is “inactive”. Also, the compound was classed as inactive in [7] and in test [15].
